Results filed as inconclusive are left out. The source made the active and inactive calls. The call rests on the fitted dose curve; in most records, active means well fitted cell-killing curve with a large enough effect; inconclusive means small, poorly fitted or top-dose-only effect; inactive means no such curve, though single readings can be large or run the other way.
Experiment: qHTS of pediatric cancer cell lines to identify multiple opportunities for drug repurposing: Primary screen for Rh30 cells (AID 1347107); further: nearly all actives have a fitted effect of over 75% in size
Conditions: Rh30 rhabdomyosarcoma viability, CellTiter-Glo luminescence, 48 h; series mostly up to 46 µM; activity change, negative = cytotoxic: at the top concentration
Source text: Drug repurposing or repositioning has been offered as a strategy for drug development in oncology programs. This approach has special potential for childhood cancers and other rare or orphan diseases, where the expected return on new drug development has been a disincentive to pharmaceuticals.
In this project we exploit the poly-pharmacology of drugs to discover new indications via phenotypic screening of a panel of 19 well-characterized cell lines derived from solid tumors seen in children and adolescents. The goal is to identify approved drugs with previously unrecognized anticancer properties that has the potential to reveal new mechanisms and biological processes involved in carcinogenesis or drug resistance. We employed a titration-based paradigm (quantitative high-throughput screening or qHTS), where all compounds were tested at multiple concentrations for their effect on cell viability. Concentration-response curves (CRCs) were derived directly from the primary screen, and both potency and efficacy values were used to identify compounds with robust bioactivity profiles. We screened the NIH Chemical Genomics Center (NCGC) Pharmaceutical Collection (NPC) and Mechanism Interrogation Plate (MIPE) small molecule collections of approved and investigational compounds against these cell lines; and measured metabolically active cells after 48 hours of compound treatment as a proxy for cell viability.
Assay Submitter: Nathalia J. Martinez, National Center for Advancing Translational Sciences, National Institutes of Health, Rockville, MD, USA; email: natalia.martinez@nih.gov
[1] Shen, M et al. Quantitative high-throughput phenotypic screening of pediatric cancer cell lines identifies multiple opportunities for drug repurposing. Oncotarget 2017 Dec 19;9(4):4758-4772. PMID 29435139.
The cells were obtained from University of North Carolina (UNC), Pediatric Preclinical Testing Program (PPT), and Coriell Institute (CI).
qHTS cell viability assay:
Cells were assayed in growth media at a density of 500-1,000 cells/well. Five microliters of cells were dispensed into 1,536-well, white, solid-bottom, TC-treated plates (Greiner Bio One) using a multidrop dispenser and incubated at 37 degrees C, 5% CO2, under a humidified atmosphere for 5 hours. Twenty-three nanoliters of compounds and controls (neutral control DMSO or positive control bortezomib at final concentration of 2.3 µM) were subsequently transferred by Kalypsys pintool. For primary screens, the MIPE collection was tested at 11-point dilutions (final concentrations range from 0.78 nM to 46 µM) and the NPC collection at 8-point dilutions (final concentrations range from 0.59 nM to 46 µM). Compounds tested in follow-up screens were assayed at 11-point dilutions. Cells were incubated for 48 hours, followed by addition of 3 µL of CellTiter-Glo (Promega). After a 15 min incubation at room temperature, samples were analyzed for luminescence intensity using a ViewLux High-throughput CCD imager equipped with clear filters.
On the % scale 0 is the no-effect control and ±100 the full control effect.

| SMILES | activity change, negative = cytotoxic |
| --- | --- |
| O=C1C(O)=C(O)C(=O)C(O)=C1O | 19.8% (inactive) |
| NS(=O)(=O)c1cc2c(cc1Cl)NC(CC1CCCC1)NS2(=O)=O (stereo not given) | 13.5% (inactive) |
| C=C[C@H]1CN2CC[C@H]1C[C@@H]2[C@@H](O)c1ccnc2ccc(OC)cc12 | 24.6% (inactive) |
| CC(=O)O[C@]1(C(C)=O)CC[C@H]2[C@@H]3C=C(Cl)C4=CC(=O)CC[C@]4(C)[C@H]3CC[C@@]21C | 17.5% (inactive) |
| CC(CNC1CCCCC1)OC(=O)c1ccccc1 (stereo not given) | 12% (inactive) |
| C#C[C@]1(O)CC[C@H]2[C@@H]3CCC4=CC(=O)CC[C@@H]4[C@H]3CC[C@@]21CC | 14.9% (inactive) |
| Cc1c[nH]c2ccccc12 | 27.8% (inactive) |
| CCCN(CCc1cccs1)[C@H]1CCc2c(O)cccc2C1 | 1.46% (inactive) |
| CC(C)[N+](C)(C)CC(O)COc1cccc2ccccc12 (stereo not given) | -14.2% (inactive) |
| CC(=O)Nc1ccc(OC(=O)c2ccccc2OC(C)=O)cc1 | 21% (inactive) |
| CC(=O)Nc1ccc(S(=O)(=O)Nc2ccc([N+](=O)[O-])cc2)cc1 | 17.1% (inactive) |
| CC[C@H](c1ccc(O)cc1)[C@@H](CC)c1ccc(O)cc1 | -4.82% (inactive) |
| COC(=O)C(c1ccccc1Cl)N1CCc2sccc2C1 (stereo not given) | 15.6% (inactive) |
| CNCCCCOc1ccccc1Cc1ccccc1 | 5.38% (inactive) |
| O=[N+]([O-])c1cccc(S(=O)(=O)NCCNS(=O)(=O)c2cccc([N+](=O)[O-])c2)c1 | 13.5% (inactive) |
| O=C1C(CCS(=O)c2ccccc2)C(=O)N(c2ccccc2)N1c1ccccc1 (stereo not given) | 16.9% (inactive) |
| COP(=O)(OC)OC(c1ccc(Cl)cc1)P(=O)(OC)OC (stereo not given) | 6.93% (inactive) |
| CCOC(=O)Nc1ccc2c(c1)N(C(=O)CCN1CCOCC1)c1ccccc1S2 | 7.04% (inactive) |
| CCCc1ncc(C[n+]2ccccc2C)c(N)n1 | 0.651% (inactive) |
| CC(O)Cn1cnc2c1c(=O)n(C)c(=O)n2C (stereo not given) | 7.79% (inactive) |

| SMILES | activity change, negative = cytotoxic |
| --- | --- |
| OCCOCCN1CCN(C2=Nc3ccccc3Sc3ccccc32)CC1 | 7.44% (inactive) |
| CC(=O)Nc1ccc(CC(=O)O)cc1 | 9.64% (inactive) |
| CCN(CC)CCOc1ccc2c(c1)C(=O)c1cc(OCCN(CC)CC)ccc1-2 | 9.07% (inactive) |
| O=C(NC1CCN(CCc2c[nH]c3ccccc23)CC1)c1ccccc1 | 10.2% (inactive) |
| CN(CCCN1c2ccccc2CCc2ccccc21)CC(=O)c1ccc(Cl)cc1 | 16.4% (inactive) |
| O=C1[C@H](CC[C@H](O)c2ccc(F)cc2)[C@@H](c2ccc(O)cc2)N1c1ccc(F)cc1 | 13.3% (inactive) |
| CC(C)(Cc1c[nH]c2ccccc12)NCC(O)COc1ccccc1C#N (stereo not given) | 14.4% (inactive) |
| OC[C@H]1O[C@@H]2O[C@H]3[C@H](O)[C@@H](O)[C@@H](O[C@H]4[C@H](O)[C@@H](O)[C@@H](O[C@H]5[C@H](O)[C@@H](O)[C@@H](O[C@H]6[C@H](O)[C@@H](O)[C@@H](O[C@H]7[C@H](O)[C@@H](O)[C@@H](O[C@H]8[C@H](O)[C@@H](O)[C@@H](O[C@H]1[C@H](O)[C@H]2O)O[C@@H]8CO)O[C@@H]7CO)O[C@@H]6CO)O[C@@H]5CO)O[C@@H]4CO)O[C@@H]3CO | 4.57% (inactive) |
| Cc1cccc(C)c1NC(=O)c1ccccc1C(=O)O | 23.9% (inactive) |
| CC(C)Cc1ccc(CC(=O)O)cc1 | 28.9% (inactive) |
| CCCCC(CC)COC(=O)/C=C/c1ccc(OC)cc1 (stereo not given) | 24.3% (inactive) |
| C=CCN1CCc2nc(N)sc2CC1 | 27% (inactive) |
| COc1ccc(CCN(C)CCCN2CCc3cc(OC)c(OC)cc3CC2=O)cc1OC | 7.91% (inactive) |
| c1ccc(-c2nc[nH]c2-c2ccccc2)cc1 | 3.31% (inactive) |
| CC(=O)OCC(=O)[C@H]1CC[C@H]2[C@@H]3CCC4=CC(=O)CC[C@]4(C)[C@H]3CC[C@]12C | 12.3% (inactive) |
| CC(C)=CCOc1ccc(/C=C/C(=O)c2ccc(OCC=C(C)C)cc2OCC(=O)O)cc1 | 15.7% (inactive) |
| Cn1c(=O)c2[nH]c(Br)nc2n(C)c1=O | 10.8% (inactive) |
| C=C[C@@]1(C)CC(=O)[C@]2(O)[C@@]3(C)[C@@H](O)CCC(C)(C)[C@@H]3[C@H](O)[C@H](OC(C)=O)[C@@]2(C)O1 | 20.7% (inactive) |
| CC(=O)NCCCCCC(=O)O | 6.62% (inactive) |
| CC(=O)Nc1ncc([N+](=O)[O-])s1 | 22.8% (inactive) |

— PubChem BioAssay (NCATS)
